Out of some 290,000 compounds screened, about 2,100 (0.72%) were called active. Roughly 4% stayed inconclusive and do not appear here. The call rests on the fitted dose curve; in most records, active means well fitted inhibition curve with a large enough effect; inconclusive means small, poorly fitted or top-dose-only effect, or effect the other way; inactive means flat fitted curve, though single readings scatter. What follows is part of a selection rich in actives, with near analogues and random picks from the rest.
The compounds below were run against Fructose-bisphosphate aldolase (Giardia intestinalis (strain ATCC 50803 / WB clone C6)) (UniProt A8B2U2) (assay: qHTS Assay for Inhibitors of Fructose-1,6-bisphosphate Aldolase from Giardia Lamblia). Details: purified Giardia FBPA; series mostly up to 59.6 µM; activity, negative = inhibition: at the top concentration.
Fructose-bisphosphate aldolase (Giardia intestinalis (strain ATCC 50803 / WB clone C6)), sequence (A8B2U2 whole entry, looked up): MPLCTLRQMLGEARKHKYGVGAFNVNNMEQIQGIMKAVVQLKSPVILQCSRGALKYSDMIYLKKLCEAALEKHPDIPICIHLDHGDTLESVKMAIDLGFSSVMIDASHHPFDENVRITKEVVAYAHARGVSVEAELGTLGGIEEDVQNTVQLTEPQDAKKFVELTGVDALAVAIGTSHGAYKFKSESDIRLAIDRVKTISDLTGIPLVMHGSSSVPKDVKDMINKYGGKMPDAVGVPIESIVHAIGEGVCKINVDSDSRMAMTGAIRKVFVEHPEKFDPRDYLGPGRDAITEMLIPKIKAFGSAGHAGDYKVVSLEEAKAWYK
In short: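 Giardia FBPA (40 nM reagent) was preincubated 10 min at RT with compound (up to 57.5 uM final), then substrate plus GAPDH/TPI/NAD/arsenate coupling system with diaphorase/resazurin was added; resorufin fluorescence (525/598 nm) was read after 20 min.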
Further: nearly all actives have a fitted effect of over 55% in size.
On the % scale 0 is the no-effect control and ±100 the full control effect; potency means the concentration at half of the fitted maximal effect.

Row | Compound | activity, negative = inhibition | Potency
1 | CC(NC(=O)Cn1cc(C(F)(F)F)cc(Cl)c1=O)c1ccccc1 (stereo not drawn) | 0.816% (inactive) | –
2 | COc1ccc(NC(=O)c2nc(-n3nc(C)cc3C)ccc2Cl)cc1Cl | 18.5% (inactive) | –
3 | O=C(NC(=S)Nc1ncccn1)c1ccccc1Br | – | 3.98 µM (active)
4 | N#Cc1c(N2CCCCC2)nc(N)c2c(N)nc(SCC(=O)O)cc12 | – | 12.6 µM (active)
5 | Cc1cc(C)cc(N(CC(=O)NC2CCCC2)C(=O)CCC(=O)Nc2nccs2)c1 | -3.79% (inactive) | –
6 | COc1ccccc1-c1nnc(NC(=O)c2ccc3ncsc3c2)o1 | 28.4% (inactive) | –
7 | Cc1cc(C)c(C#N)c(N2CCC(C(N)=O)CC2)n1 | 4.78% (inactive) | –
8 | N#Cc1c(-c2ccccc2)cc(-c2ccccc2)nc1SCC(=O)O | 14.5% (inactive) | –
9 | O=C(N/N=C/c1ccccn1)c1cccnc1 | – | 4.46 µM (active)
10 | Cc1cc(C)n(-c2ccc3nncn3n2)n1 | 0.189% (inactive) | –
11 | COCCCNCCOCCOc1ccc(Cl)cc1Br | -23.6% (inactive) | –
12 | Cc1cccc(S(=O)(=O)N2CN(CC3CCCO3)c3nc4ccccc4nc32)c1 (stereo not drawn) | 1.71% (inactive) | –
13 | CSc1ccc(S(=O)(=O)N2CCC(C(=O)NCCc3ccccc3)CC2)cc1 | 10.5% (inactive) | –
14 | COc1cc(CN2CC(C)CC(C)C2)cc([N+](=O)[O-])c1O (stereo not drawn) | -12.8% (inactive) | –
15 | O=S(=O)(Nc1ccc2cn[nH]c2c1)c1ccccc1 | -18.7% (inactive) | –
16 | O=C(O)C(c1ccccc1)N1C(=O)/C(=C\c2ccc(-c3cccc(Cl)c3)o2)SC1=S (stereo not drawn) | 0.845% (inactive) | –
17 | C/C(=N\NC(N)=S)c1cccnc1 | – | 15.8 µM (active)
18 | CCCCOC(=O)Nc1nnc(CC(=O)NCc2ccccc2)s1 | -0.363% (inactive) | –
19 | O=C(NC(=S)Nc1ccc(S(=O)(=O)Nc2ncccn2)cc1)c1cccc(Br)c1 | 1.97% (inactive) | –
20 | O=C(Nc1cccc2ncccc12)C(Cl)(Cl)Cl | 0.917% (inactive) | –
21 | C/C(=N\NC(=O)c1cccnc1)c1ccc(-c2ccccc2)cc1 | -7.85% (inactive) | –
22 | CC(=O)c1ccc(N2CCN(S(=O)(=O)c3ccc4c(c3)CC(=O)N4C)CC2)cc1 | -5.35% (inactive) | –

Row | Compound | activity, negative = inhibition | Potency
23 | Cc1cccc(-c2nnc(SCC(=O)O)n2Cc2ccccc2)c1 | – | 15.8 µM (active)
24 | Cn1c(SCC(=O)N/N=C/c2ccc(O)c(O)c2)nc2ccccc21 | -28.4% (inactive) | –
25 | COc1ccc(CNC(=O)c2cc(=O)c3c(C)cc(C)cc3o2)cc1 | -2.56% (inactive) | –
26 | CCOC(=O)[C@@H]1[C@H]2COc3cc(OC)ccc3[C@@H]2N2C(=O)N(c3cccc(C)c3)C(=O)[C@@]12C | 7.91% (inactive) | –
27 | CC(=O)NC1CCN(CC(=O)Nc2nccs2)CC1 | – | 10 µM (active)
28 | CC(=O)NCCC(=O)Nc1cc(S(=O)(=O)N2CCOCC2)ccc1N1CCOCC1 | 6.3% (inactive) | –
29 | Cc1cc(C(=O)N/N=C/c2ccc(N3CCOCC3)cc2)c(C)o1 | -0.673% (inactive) | –
30 | Cc1cccc(NC(=S)NCCc2ccc(Cl)cc2)c1C | -7.76% (inactive) | –
31 | COc1ccccc1C1C(C(N)=O)=C(C)Nc2nc(CCCO)nn21 (stereo not drawn) | -8.27% (inactive) | –
32 | CCCCC(=O)N/N=C/c1c(O)n(-c2ccccc2)c(=O)[nH]c1=O | – | 8.89 µM (active)
33 | COC(=O)c1ccccc1NC(=S)NC(=O)c1ccccc1F | -16.7% (inactive) | –
34 | CCCNC(=O)c1ccc(N2CCC3(CC2)CC(c2ccc(Cl)cc2)=NO3)c([N+](=O)[O-])c1 | 0.473% (inactive) | –
35 | COc1ccc(NC(=O)c2cc(-c3cc(OC)c(OC)c(OC)c3)nc3ccccc23)c(OC)c1 | 7.02% (inactive) | –
36 | CC[C@]1(c2ccccc2OC)C(=O)N(C(=O)OC)N1C(=O)OC | 5.5% (inactive) | –
37 | CCOc1ccc(N(CC(=O)NCCc2ccc(F)cc2)S(=O)(=O)c2ccccc2)cc1 | -4.82% (inactive) | –
38 | COc1ccc(S(=O)(=O)NCCc2c[nH]c3ccccc23)cc1OC | -11% (inactive) | –
39 | Cc1ccc(C(=O)Nc2cccc3ncccc23)cc1[N+](=O)[O-] | -3.73% (inactive) | –
40 | CCN(CC(=O)Nc1cccc(S(N)(=O)=O)c1)Cc1nc2ccccc2c(=O)[nH]1 | -26.8% (inactive) | –
41 | CC(C)CCNC(=O)c1ccc2c(Cl)c3c(nc2c1)CCC3 | 8.8% (inactive) | –
42 | C/C(=N\NC(=O)c1cccc([N+](=O)[O-])c1)c1cccnc1 | -13.4% (inactive) | –
43 | O=C(N/N=C/c1ccc(O)c2ccccc12)c1cccnc1 | -1.74% (inactive) | –
44 | Cc1ccc(OCCCCc2c(C)n[nH]c2C)cc1 | – | 20 µM (active)

Row | Compound | activity, negative = inhibition | Potency
45 | CC1C(=O)N(Cc2ccccc2)c2ccccc2N1C(=O)c1ccccc1 (stereo not drawn) | -14% (inactive) | –
46 | CCCc1nc2ccccc2c(=O)n1/N=C/c1ccc(O)c(O)c1 | – | 2.51 µM (active)
47 | CN(C)CCOc1ccc(Cl)cc1C(C)(C)C | – | 14.1 µM (active)
48 | COc1ccc(NC(=O)C(CC(C)C)NC(=O)C2CCC(C)CC2)cc1 (stereo not drawn) | -1.41% (inactive) | –
49 | CCOC(=O)N1CCC(NC(=O)c2ccc3nc(N4CCOCC4)sc3c2)CC1 | 0.489% (inactive) | –
50 | O=c1[nH]c(=S)[nH]c2[nH]c(=S)[nH]c12 | – | 12.6 µM (active)
51 | c1ccc2c(c1)CCc1snnc1-2 | 2.66% (inactive) | –
52 | Cc1ccc(SCCSc2ncccn2)cc1 | 2.18% (inactive) | –
53 | COc1cc(OC)c(C(=S)N2CCCC2)cc1OC | -20.3% (inactive) | –
54 | Cc1nc(-c2ccc(Cl)cc2)sc1C(=O)NN | -0.949% (inactive) | –
55 | CSc1nnc(C2CCCN(CC(=O)Nc3ccccc3N3CCOCC3)C2)n1C(C)C (stereo not drawn) | 13.2% (inactive) | –
56 | COc1ccccc1-c1nnc(NC(=O)c2cccc(N3C(=O)CCC3=O)c2)o1 | 10.3% (inactive) | –
57 | CN1C(=O)/C(=C\c2ccc(-c3ccccc3)o2)SC1=S | – | 4.46 µM (active)
58 | Cc1ccc(-n2c(SCC(=O)N3CCC(C(=O)O)CC3)nc3ccccc3c2=O)cc1C | 20.7% (inactive) | –
59 | Cc1ccc(C(=O)NC2CCN(C(=O)Nc3ccc(F)cc3)CC2)cc1 | -11.8% (inactive) | –
60 | CCOc1ccc(OCC)c(NC(=O)CCS(=O)(=O)c2ccc(C)cc2)c1 | 7.51% (inactive) | –
61 | COc1cccc(C(=O)N2C[C@H]3C[C@@H](C2)c2cccc(=O)n2C3)c1 | 3.02% (inactive) | –
62 | COc1ccccc1CN1CCN(Cc2cc(OC)c(OC)cc2OC)CC1 | – | 25.1 µM (active)
63 | Cc1ccc(N(Cc2cc(=O)[nH]c3ccccc23)C(=O)CCl)cc1 | -5.08% (inactive) | –
64 | COc1ccccc1NC(=O)N1C[C@@H]2C[C@@H](C1)c1cccc(=O)n1C2 | 11.9% (inactive) | –
65 | Cc1ccc(NS(=O)(=O)c2ccc3c(c2)oc(=O)n3C)c(C)c1 | -5% (inactive) | –
66 | Cc1ccc(C(=O)Nc2nnc(C3=COCCO3)o2)cc1C | – | 31.6 µM (active)

Row | Compound | activity, negative = inhibition | Potency
67 | Cc1ccc(CNC(=O)C2CCCN2S(=O)(=O)c2ccc3c(c2)C(C)(C)C(=O)N3C)cc1 (stereo not drawn) | -6.54% (inactive) | –
68 | O=C(Nc1ccc(O)cc1)c1ccc(NC(=O)c2ccco2)cc1 | – | inactive
69 | CCN1CCN(C(=O)C2CCCN(S(=O)(=O)c3ccc(OC)c(OC)c3)C2)CC1 (stereo not drawn) | 5.43% (inactive) | –
70 | CCCOC1CCCN(C(=O)c2cc(COc3cncc(Cl)c3)on2)C1 (stereo not drawn) | 9.73% (inactive) | –
71 | Cn1c(CCCOc2ccc(Cl)cc2Cl)n[nH]c1=S | -0.566% (inactive) | –
72 | CCCc1nc2ccccc2c(=O)n1NC(=O)c1c(O)c2ccccc2[nH]c1=O | 13.6% (inactive) | –
73 | CCN(CC(=O)Nc1ccc(Cl)c(S(=O)(=O)N(C)C)c1)Cc1nc2ccccc2c(=O)[nH]1 | -22.3% (inactive) | –
74 | CSc1ccccc1NC(=O)c1ccc2c(c1)CCN2S(C)(=O)=O | -3.55% (inactive) | –
75 | CN(Cc1ccccc1)C(=O)c1cccc(C(=O)N(C)Cc2ccccc2)c1 | -0.983% (inactive) | –
76 | CCc1ccc2c(c1)C1(NN=C(c3ccccc3)S1)C(=O)N2 (stereo not drawn) | – | 15.8 µM (active)
77 | CCCC1=Nc2cc(C(=O)NCCN3CCCC3)ccc2Sc2ccccc21 | -13.9% (inactive) | –
78 | OCCN1CCN(C(=S)c2ccc(-c3ccccc3)cc2)CC1 | – | 11.2 µM (active)
79 | O=C(Nc1ccccc1)/C(=C\c1ccco1)NC(=O)c1ccco1 | -17.9% (inactive) | –
80 | COc1ccc(C(=O)CC(=O)c2ccc(C)cc2)c(O)c1 | 0.0144% (inactive) | –
81 | O=C(NC(=S)N1C[C@H]2C[C@H](C1)c1cccc(=O)n1C2)c1ccc(F)cc1 | – | 7.94 µM (active)
82 | CN=C1S/C(=C\c2ccc(Sc3ccc(Cl)cc3)o2)C(=O)N1C | -1.64% (inactive) | –
83 | C=CCNC(=S)N/N=C/c1ccc(C)s1 | 5.8% (inactive) | –
84 | Cc1nnc(SCC(=O)NC2CCCC2)s1 | -2.13% (inactive) | –
85 | CNC(=O)C(=O)N/N=C/c1ccccn1 | -28% (inactive) | –
86 | COc1ccccc1CN1CCN(C(=O)Cc2ccccc2)CC1 | – | 17.8 µM (active)
87 | COc1ccc(C2Oc3c(I)c(OC)cc(OC)c3CC2O)cc1OC (stereo not drawn) | 7.26% (inactive) | –
88 | COC(=O)c1ccccc1NC(=O)C1CCN(C(=O)N2CCOc3ccccc32)CC1 | -3.52% (inactive) | –

Row | Compound | activity, negative = inhibition | Potency
89 | Cn1c(CCN2CCCC2)nc2cc(NS(=O)(=O)c3ccccc3)ccc21 | -18.8% (inactive) | –
90 | CC1(C)Cc2ccccc2/C(=C/C(=O)c2ccccc2)N1 | 3.19% (inactive) | –
91 | Cc1ccc(S(=O)(=O)NNC(=S)NC(C)(C)C)cc1 | – | 11.2 µM (active)
92 | Oc1c(C=Nc2cccc3nsnc23)ccc2ccccc12 | – | 5 µM (active)
93 | COc1ccc(CNC(=O)[C@H](Cc2c[nH]c3ccccc23)NC(C)=O)cc1OC | 7.31% (inactive) | –
94 | COc1ccccc1CCNS(=O)(=O)c1cn(C)nc1C | 3.76% (inactive) | –
95 | CCCOc1ccc(-c2nc(N)n[nH]2)cc1 | -0.264% (inactive) | –
96 | Cc1ccc(OCc2n[nH]c(=S)n2-c2ccc(C)cc2)cc1 | -0.791% (inactive) | –
97 | Cc1ccccc1C(=O)N1CCC(C(=O)Oc2ccc(C#N)cc2)CC1 | 3.43% (inactive) | –
98 | O=C(COC(=O)Cc1ccc(F)cc1)Nc1cc(S(=O)(=O)N2CCOCC2)ccc1N1CCCC1 | 3.37% (inactive) | –
99 | COc1cc(NC(=O)NCC2CCN(Cc3ccc(C)cc3)CC2)cc(OC)c1OC | 8.41% (inactive) | –
100 | CC(=O)NC(CC(=O)Nc1nccs1)c1ccccc1 (stereo not drawn) | 19.9% (inactive) | –
101 | Cn1c(=O)n(C)c2cc(S(=O)(=O)Nc3ccc(F)cc3)ccc21 | 0.615% (inactive) | –
102 | O=S(=O)(Nc1ccc2nc(-c3ccco3)[nH]c2c1)c1ccccc1 | – | 19.9 µM (active)
103 | NC(=O)CC(NC(=O)Cc1ccc(Br)cc1)c1ccc(NC2CC3CCC2C3)c([N+](=O)[O-])c1 (stereo not drawn) | -10.4% (inactive) | –
104 | O=C(CCCC(=O)N1CCN(c2cccc(Cl)c2)CC1)c1ccccc1 | -11.4% (inactive) | –
105 | O=C(NCCCc1ccccc1)c1cc(COc2c(F)cccc2F)on1 | -2.9% (inactive) | –
106 | Cc1ccc(/C=C(\C#N)C(=O)Nc2cccc3ncccc23)o1 | – | 5.61 µM (active)
107 | CC/C(=N\NC(=O)c1c(C)nc2ccccn12)c1ccc(Cl)cc1 | 3.33% (inactive) | –
108 | C=CCCN(C(Cc1ccccc1)C(=O)OC)S(=O)(=O)c1cc(Br)ccc1Br (stereo not drawn) | 1.34% (inactive) | –
